For seven compounds, residual activity results are on record in ChEMBL document CHEMBL2218924, “A broad activity screen in support of a chemogenomic map for kinase signalling research and drug discovery” (Biochem J, 2013).

Test [1] deals with ALK tyrosine kinase receptor (Homo sapiens) (UniProt Q9UM73). The settings on record: at 10 µM.
Test [2] has as its target T1, Activin receptor type-1B (Homo sapiens) (UniProt P36896).
T1 sequence (whole entry): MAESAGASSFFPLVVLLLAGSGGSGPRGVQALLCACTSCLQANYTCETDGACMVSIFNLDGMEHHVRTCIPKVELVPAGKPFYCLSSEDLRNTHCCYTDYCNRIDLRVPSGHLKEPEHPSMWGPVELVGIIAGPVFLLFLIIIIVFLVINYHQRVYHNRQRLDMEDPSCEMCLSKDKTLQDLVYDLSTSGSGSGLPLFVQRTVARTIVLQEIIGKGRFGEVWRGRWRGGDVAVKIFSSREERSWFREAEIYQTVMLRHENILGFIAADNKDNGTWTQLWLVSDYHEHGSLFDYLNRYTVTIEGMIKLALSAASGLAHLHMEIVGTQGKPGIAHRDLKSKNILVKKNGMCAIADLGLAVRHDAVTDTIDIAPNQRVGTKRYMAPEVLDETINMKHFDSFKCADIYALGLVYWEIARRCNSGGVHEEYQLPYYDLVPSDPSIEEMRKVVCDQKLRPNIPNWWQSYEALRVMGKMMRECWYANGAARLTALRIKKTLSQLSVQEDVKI
The settings on record: at 1 µM.

Test [3] addresses T1, Activin receptor type-1B (Homo sapiens). Particulars: at 10 µM.
The target in test [4] is T2, AMP-activated protein kinase (AMPK) alpha-1/beta-1/gamma-1 (Homo sapiens) (UniProt P54619+Q9Y478+Q13131). The settings on record: at 1 µM.
The target in test [5] is T2, AMP-activated protein kinase (AMPK) alpha-1/beta-1/gamma-1 (Homo sapiens). Particulars: at 10 µM.
The target of test [6] is T3, AMP-activated protein kinase, AMPK (Homo sapiens) (UniProt P54646+O43741+P54619+Q9UGJ0+Q9Y478+Q13131+Q9UGI9). The settings on record: at 1 µM.
Test [7] has as its target T3, AMP-activated protein kinase, AMPK (Homo sapiens). The settings on record: at 10 µM.
Test [8] deals with T4, NUAK family SNF1-like kinase 1 (Homo sapiens) (UniProt O60285).
T4 sequence (whole entry): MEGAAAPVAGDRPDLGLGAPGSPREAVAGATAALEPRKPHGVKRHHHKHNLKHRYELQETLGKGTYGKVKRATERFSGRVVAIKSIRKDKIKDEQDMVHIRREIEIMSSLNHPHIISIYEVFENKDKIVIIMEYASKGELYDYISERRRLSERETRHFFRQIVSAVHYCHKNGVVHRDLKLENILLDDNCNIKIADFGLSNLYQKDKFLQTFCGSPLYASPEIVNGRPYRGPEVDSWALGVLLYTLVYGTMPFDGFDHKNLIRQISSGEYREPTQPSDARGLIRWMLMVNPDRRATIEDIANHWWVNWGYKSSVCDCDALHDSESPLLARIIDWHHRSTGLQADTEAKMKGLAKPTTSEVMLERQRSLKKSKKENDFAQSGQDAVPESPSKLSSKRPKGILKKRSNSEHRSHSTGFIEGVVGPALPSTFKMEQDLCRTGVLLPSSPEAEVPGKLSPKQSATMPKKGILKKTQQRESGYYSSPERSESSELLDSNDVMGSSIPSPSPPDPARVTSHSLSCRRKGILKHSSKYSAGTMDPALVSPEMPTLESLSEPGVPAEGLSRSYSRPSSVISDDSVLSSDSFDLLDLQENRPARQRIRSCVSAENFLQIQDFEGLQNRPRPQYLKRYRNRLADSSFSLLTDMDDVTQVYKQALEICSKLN
The settings on record: at 1 µM.

Test [9] addresses T4, NUAK family SNF1-like kinase 1 (Homo sapiens). The settings on record: at 10 µM.
Test [10] deals with T5, Mitogen-activated protein kinase kinase kinase 5 (Homo sapiens) (UniProt Q99683).
T5 sequence (whole entry): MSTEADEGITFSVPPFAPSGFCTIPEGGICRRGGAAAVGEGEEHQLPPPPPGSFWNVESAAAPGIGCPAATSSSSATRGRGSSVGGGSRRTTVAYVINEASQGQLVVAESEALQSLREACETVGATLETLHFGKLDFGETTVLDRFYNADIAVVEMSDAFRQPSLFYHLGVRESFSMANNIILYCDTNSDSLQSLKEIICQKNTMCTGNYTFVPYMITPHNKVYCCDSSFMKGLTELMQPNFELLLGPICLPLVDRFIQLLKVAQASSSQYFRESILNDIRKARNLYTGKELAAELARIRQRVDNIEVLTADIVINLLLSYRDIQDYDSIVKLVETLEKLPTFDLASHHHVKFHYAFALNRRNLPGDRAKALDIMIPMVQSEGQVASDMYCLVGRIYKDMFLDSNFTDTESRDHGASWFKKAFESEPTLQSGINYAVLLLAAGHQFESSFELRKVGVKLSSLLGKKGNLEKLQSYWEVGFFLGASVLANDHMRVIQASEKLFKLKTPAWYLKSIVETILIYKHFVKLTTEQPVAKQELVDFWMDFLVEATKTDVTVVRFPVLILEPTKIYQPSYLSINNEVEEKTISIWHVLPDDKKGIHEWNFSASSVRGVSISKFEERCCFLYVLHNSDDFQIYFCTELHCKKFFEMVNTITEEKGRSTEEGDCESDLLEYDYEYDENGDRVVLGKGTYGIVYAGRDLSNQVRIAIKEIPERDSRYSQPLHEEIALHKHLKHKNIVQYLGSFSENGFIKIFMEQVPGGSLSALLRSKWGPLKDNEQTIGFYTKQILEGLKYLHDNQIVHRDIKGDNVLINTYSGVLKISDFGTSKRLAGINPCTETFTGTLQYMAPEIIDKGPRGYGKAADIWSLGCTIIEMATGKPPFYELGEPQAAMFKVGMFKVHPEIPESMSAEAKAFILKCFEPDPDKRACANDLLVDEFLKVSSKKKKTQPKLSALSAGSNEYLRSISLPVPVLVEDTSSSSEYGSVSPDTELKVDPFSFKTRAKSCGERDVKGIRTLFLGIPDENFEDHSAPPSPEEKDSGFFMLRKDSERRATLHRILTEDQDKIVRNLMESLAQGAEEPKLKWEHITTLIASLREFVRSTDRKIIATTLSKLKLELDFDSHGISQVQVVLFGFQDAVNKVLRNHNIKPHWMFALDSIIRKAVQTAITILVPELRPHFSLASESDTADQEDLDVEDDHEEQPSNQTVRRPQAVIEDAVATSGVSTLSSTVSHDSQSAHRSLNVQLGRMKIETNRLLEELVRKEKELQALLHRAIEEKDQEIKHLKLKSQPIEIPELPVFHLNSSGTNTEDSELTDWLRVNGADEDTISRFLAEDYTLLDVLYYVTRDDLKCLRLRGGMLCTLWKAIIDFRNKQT
Particulars: at 1 µM.

In test [11] the target is Platelet-derived growth factor receptor alpha (Homo sapiens) (UniProt P16234). Particulars: at 1 µM.
Chain of Platelet-derived growth factor receptor alpha (Homo sapiens) (P16234 whole entry): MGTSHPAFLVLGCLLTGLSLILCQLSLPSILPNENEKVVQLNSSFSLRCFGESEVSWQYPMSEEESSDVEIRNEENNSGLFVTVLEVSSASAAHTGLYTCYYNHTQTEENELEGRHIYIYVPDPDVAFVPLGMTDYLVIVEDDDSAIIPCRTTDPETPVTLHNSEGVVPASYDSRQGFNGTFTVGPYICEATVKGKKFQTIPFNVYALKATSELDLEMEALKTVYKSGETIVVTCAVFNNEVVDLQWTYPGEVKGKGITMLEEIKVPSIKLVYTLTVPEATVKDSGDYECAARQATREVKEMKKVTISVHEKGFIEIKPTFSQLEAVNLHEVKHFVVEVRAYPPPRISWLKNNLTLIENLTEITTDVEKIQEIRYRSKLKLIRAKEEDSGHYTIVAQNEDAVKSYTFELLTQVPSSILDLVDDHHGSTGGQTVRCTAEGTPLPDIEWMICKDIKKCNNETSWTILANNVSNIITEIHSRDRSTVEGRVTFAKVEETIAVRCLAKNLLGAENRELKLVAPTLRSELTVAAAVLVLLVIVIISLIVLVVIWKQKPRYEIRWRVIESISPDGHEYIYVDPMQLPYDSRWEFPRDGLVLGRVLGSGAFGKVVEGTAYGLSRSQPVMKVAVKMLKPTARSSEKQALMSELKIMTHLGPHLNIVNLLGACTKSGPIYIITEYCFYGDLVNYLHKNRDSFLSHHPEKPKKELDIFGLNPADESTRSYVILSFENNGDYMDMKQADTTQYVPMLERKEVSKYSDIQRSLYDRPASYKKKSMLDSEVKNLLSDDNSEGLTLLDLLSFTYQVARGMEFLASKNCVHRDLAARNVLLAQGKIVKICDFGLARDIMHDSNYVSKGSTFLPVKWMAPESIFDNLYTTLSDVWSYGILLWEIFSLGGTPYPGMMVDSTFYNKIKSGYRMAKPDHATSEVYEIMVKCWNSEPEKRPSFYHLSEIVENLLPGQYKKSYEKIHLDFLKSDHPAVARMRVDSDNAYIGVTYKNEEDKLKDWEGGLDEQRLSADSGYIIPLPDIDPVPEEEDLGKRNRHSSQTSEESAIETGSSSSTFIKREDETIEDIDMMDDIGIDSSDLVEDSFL
Test [12] shares this target. The settings on record: at 10 µM.
The target of test [13] is Platelet-derived growth factor receptor beta (Homo sapiens) (UniProt P09619). Particulars: at 1 µM.
Chain of Platelet-derived growth factor receptor beta (Homo sapiens) (P09619 whole entry): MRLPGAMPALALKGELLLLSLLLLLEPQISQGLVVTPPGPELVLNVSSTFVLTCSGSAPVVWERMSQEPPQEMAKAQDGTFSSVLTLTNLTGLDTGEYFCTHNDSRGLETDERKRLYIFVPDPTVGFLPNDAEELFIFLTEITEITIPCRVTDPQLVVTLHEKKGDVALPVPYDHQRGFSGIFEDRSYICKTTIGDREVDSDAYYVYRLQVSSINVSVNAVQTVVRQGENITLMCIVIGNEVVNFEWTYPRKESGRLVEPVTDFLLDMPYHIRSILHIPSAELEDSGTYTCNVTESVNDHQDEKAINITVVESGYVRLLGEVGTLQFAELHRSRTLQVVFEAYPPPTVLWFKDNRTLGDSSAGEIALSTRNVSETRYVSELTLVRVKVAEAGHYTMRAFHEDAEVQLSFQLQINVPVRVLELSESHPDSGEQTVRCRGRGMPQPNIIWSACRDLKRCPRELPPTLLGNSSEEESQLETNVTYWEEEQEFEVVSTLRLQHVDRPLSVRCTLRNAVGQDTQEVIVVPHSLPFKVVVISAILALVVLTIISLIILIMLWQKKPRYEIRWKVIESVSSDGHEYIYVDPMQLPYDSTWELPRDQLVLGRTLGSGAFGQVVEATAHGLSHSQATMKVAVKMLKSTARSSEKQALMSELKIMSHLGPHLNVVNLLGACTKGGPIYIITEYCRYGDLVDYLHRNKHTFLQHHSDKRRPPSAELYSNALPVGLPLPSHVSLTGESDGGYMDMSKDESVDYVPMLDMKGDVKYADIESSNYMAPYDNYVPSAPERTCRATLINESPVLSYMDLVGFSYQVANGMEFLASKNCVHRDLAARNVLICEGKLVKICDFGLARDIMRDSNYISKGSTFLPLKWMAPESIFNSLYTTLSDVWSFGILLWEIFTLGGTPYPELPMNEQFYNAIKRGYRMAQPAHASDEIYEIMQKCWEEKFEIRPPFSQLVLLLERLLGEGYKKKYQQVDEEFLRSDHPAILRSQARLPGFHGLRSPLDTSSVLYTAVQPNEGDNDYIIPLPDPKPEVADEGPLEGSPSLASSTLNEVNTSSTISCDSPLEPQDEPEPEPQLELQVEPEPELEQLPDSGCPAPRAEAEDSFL
Test [14] shares this target. The settings on record: at 10 µM.
Test [15] deals with T6, 3-phosphoinositide-dependent protein kinase 1 (Homo sapiens) (UniProt O15530).
T6 sequence (whole entry): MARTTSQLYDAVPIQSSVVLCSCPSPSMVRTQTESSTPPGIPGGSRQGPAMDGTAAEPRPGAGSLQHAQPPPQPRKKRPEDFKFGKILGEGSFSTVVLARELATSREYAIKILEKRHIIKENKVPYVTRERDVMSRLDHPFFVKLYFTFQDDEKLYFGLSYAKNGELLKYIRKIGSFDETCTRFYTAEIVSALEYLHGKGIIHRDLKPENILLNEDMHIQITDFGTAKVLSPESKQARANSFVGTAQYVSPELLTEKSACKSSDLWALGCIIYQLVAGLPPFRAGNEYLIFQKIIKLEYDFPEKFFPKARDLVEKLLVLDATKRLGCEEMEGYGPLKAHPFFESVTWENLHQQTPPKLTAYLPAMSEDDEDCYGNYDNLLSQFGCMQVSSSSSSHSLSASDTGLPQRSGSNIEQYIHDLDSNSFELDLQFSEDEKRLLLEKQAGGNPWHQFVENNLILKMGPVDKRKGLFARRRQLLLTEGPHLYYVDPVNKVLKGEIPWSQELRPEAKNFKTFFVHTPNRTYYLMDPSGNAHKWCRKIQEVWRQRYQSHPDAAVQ
Particulars: at 1 µM.

The target of test [16] is T6, 3-phosphoinositide-dependent protein kinase 1 (Homo sapiens). The settings on record: at 10 µM.
For test [17], the target named is cAMP-dependent protein kinase catalytic subunit alpha (Homo sapiens) (UniProt P17612). Particulars: at 1 µM.
Test [18] has the same target. The settings on record: at 10 µM.
Test [19] deals with RAC-gamma serine/threonine-protein kinase (Homo sapiens) (UniProt Q9Y243). Particulars: at 1 µM.
Chain of RAC-gamma serine/threonine-protein kinase (Homo sapiens) (Q9Y243 whole entry): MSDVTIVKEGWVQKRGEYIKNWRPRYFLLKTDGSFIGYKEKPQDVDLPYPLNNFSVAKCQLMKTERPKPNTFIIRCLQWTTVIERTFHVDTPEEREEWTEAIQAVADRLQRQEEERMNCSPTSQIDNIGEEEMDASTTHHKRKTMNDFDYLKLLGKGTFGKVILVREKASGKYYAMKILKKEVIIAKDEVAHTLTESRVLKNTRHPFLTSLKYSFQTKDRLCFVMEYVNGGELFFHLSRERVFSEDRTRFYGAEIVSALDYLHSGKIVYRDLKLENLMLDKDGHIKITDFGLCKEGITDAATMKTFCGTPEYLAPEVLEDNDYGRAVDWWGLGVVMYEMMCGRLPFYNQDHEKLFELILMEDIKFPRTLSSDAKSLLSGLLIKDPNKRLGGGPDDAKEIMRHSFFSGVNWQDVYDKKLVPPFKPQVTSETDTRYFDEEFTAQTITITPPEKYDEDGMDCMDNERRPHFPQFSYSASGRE
The target is the same in test [20]. Particulars: at 10 µM.

Chain of ALK tyrosine kinase receptor (Homo sapiens) (Q9UM73 19-1620 limits assumed): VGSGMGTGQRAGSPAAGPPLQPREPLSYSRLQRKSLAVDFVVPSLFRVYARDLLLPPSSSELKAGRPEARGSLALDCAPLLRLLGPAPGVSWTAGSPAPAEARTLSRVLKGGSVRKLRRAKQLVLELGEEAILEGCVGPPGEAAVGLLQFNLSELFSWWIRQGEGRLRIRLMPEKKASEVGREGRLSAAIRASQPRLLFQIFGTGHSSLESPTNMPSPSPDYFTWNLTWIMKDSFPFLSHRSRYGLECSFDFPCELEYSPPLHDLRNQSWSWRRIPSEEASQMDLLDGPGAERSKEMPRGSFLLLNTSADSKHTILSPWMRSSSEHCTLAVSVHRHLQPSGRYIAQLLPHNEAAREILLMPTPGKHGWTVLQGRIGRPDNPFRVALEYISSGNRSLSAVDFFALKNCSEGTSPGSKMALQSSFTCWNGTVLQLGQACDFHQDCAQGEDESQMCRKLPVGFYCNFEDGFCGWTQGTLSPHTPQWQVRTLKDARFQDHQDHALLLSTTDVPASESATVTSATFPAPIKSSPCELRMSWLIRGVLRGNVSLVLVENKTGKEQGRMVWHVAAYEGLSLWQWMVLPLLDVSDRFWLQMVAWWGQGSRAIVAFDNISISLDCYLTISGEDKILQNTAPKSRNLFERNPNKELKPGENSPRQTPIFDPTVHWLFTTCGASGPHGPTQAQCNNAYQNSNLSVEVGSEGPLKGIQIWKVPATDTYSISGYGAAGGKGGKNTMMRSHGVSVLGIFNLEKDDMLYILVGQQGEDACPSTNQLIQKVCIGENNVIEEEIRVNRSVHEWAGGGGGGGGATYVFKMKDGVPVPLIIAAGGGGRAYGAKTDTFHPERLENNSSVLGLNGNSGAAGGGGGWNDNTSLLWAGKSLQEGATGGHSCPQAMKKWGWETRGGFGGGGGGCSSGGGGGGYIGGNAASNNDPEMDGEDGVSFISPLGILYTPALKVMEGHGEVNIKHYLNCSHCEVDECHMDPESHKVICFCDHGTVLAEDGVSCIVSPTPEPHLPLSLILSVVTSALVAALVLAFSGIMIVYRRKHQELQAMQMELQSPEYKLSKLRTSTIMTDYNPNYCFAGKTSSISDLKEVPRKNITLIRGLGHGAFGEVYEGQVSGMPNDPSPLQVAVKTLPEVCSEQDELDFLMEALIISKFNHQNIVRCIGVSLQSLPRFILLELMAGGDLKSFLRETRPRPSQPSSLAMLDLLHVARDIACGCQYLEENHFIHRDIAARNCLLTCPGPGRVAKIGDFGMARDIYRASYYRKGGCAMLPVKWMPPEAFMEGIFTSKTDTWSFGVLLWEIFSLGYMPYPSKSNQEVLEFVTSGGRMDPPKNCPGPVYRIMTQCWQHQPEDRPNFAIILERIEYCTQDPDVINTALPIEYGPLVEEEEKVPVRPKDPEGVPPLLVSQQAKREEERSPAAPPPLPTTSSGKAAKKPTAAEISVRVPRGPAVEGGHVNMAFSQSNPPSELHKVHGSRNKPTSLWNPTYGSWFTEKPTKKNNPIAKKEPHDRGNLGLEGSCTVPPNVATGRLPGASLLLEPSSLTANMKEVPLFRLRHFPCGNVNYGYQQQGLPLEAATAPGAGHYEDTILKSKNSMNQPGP

For `CNc1cc2c(Nc3cccc(Br)c3)ncnc2cn1`, the residual activity in test [1] came out at 72%; in [2] it was 121%; in test [3], 116%; in [4], 100%; in [5], 80%; in [6], 91%. Moreover, the residual activity amounted to 86% in test [7]; 100% in [8]; 80% in test [9]; 103% in test [10]; 122% in test [11]; 107% in test [12]. Moreover, the residual activity was determined as 109% in test [13]; 113% in test [14]; 100% in test [15]; 64% in test [16]; 102% in test [17]; 98% in test [18]. The results for the residual activity in [19] and in test [20] were 104% and 93%, respectively.
With `Nc1cccc(-c2cc3c(Oc4cccc(O)c4)ncnc3[nH]2)c1`, the residual activity in [1] is 8%; in [2], 72%; in [3] it was 36%; in [4], 53%; in [5], 13%; in [6], 54%. The residual activity was 15% in test [7]; 31% in test [8]; 7% in [9]; 96% in [10]; 48% in test [11]; 10% in test [12]. Also, the residual activity in test [13] came to 48%; in [14] it was 8%; in test [15], 92%; in test [16], 40%; in test [17], 94%; in test [18], 85%.
For the compound `Nc1nc(Nc2ccc(S(N)(=O)=O)cc2)nn1C(=S)Nc1c(F)cccc1F`, the residual activity is 1% in [1]; 7% in [2]; -4% in test [3]; -2% in test [4]; -1% in test [5]; -3% in test [6]. In addition, the residual activity in test [7] stood at 0%; in [8] it was 1%; in test [9] it was 0%; in test [10], 1%; in [11] it was 82%; in [12], 39%. For the same compound, the residual activity in test [13] was determined as 83%; in test [14], 24%; in test [15], 3%; in test [16], 0%; in [17], 53%; in test [18], 16%.
`COc1cc2ncnc(Nc3ccc(Oc4ccccc4)cc3)c2cc1OC`: the residual activity was 72% in test [1]; 121% in [2]; 112% in test [3]; 86% in [4]; 140% in test [5]; 94% in [6]. Further, the residual activity was determined as 144% in [7]; 104% in [8]; 79% in [9]; 84% in [10]; 79% in test [11]; 42% in test [12]. For the same compound, the residual activity in test [13] was 102%; in [14], 83%; in test [15], 109%; in test [16], 120%; in test [17], 92%; in test [18], 134%. Further, the residual activity in [19] amounted to 92%; in test [20], 106%.
Turning to `O=C1NC(=O)/C(=C\c2ccc3nccnc3c2)S1`, the residual activity in test [1] amounted to 46%; in [2], 115%; in [3], 93%; in [4], 94%; in [5] it was 45%; in [6], 108%. Also, the residual activity in [7] is 56%; in [8], 90%; in test [9], 81%; in test [10], 78%; in test [11], 116%; in test [12], 109%. For the same compound, the residual activity stood at 97% in test [13]; 106% in test [14]; 111% in [15]; 98% in test [16]; 71% in [17]; 70% in [18]. Besides, the residual activity in test [19] amounted to 98%; in test [20] it was 85%.
In the case of `C[C@@H](N)[C@H]1CC[C@H](C(=O)Nc2ccncc2)CC1`, the residual activity was found to be 126% in [1]; 82% in test [2]; 63% in test [3]; 98% in test [4]; 93% in test [5]; 104% in test [6]. The residual activity turned out to be 83% in test [7]; 101% in test [8]; 91% in [9]; 101% in [10]; 99% in test [11]; 102% in test [12]. Besides, the residual activity in [13] worked out at 107%; in [14] it was 106%; in test [15], 95%; in test [16] it was 83%; in [17], 96%; in test [18] it was 80%. Moreover, the residual activity in test [19] stood at 104%; in test [20], 93%.
For `CN(C)c1ccc(/C=C2\C(=O)Nc3ccccc32)cc1`, the residual activity in test [1] came to 27%; in [2], 127%; in test [3], 105%; in test [4], 92%; in test [5], 50%; in [6], 97%. Moreover, the residual activity in test [7] stood at 56%; in test [8], 93%; in [9], 80%; in test [10], 92%; in [11], 79%; in test [12], 14%. The residual activity is 101% in test [13]; 30% in test [14]; 114% in test [15]; 92% in [16]; 89% in [17]; 86% in test [18]. Also, the figures for the residual activity in test [19] and in test [20] were 96% and 100%, respectively.
